Results on nine compounds are retold here after PubChem BioAssay (EPA / NIEHS).

Calls of active or inactive are those of the source. The calls were made as follows: active = hit-call score of the fitted dose curve at least 0.9, where 1 is the maximum; inactive = score below 0.9.

The nature of experiment [1]: ATG_E_Box_CIS: Attagene CIS-FACTORIAL HepG2 Assay for human Enhancer Box (E-box) (AID 2282936). Particulars: HepG2 E-box cis-reporter transcription, actives raise or lower the signal. In outline: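 Measured 24 h post-dosing in HepG2 cells transfected with multiple cis-regulated reporter units, signal being reporter mRNA induction detected by fluorescent RT-PCR with capillary electrophoresis; gain or loss fitted against DMSO.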

The nature of experiment [2]: ATG_M_61_CIS: Attagene CIS-FACTORIAL HepG2 Assay for M61 Transcription Factor (Internal Marker) (AID 2282937). Particulars: HepG2 Attagene CIS-FACTORIAL M61 internal marker reporter; actives raise or lower the signal. The method, boiled down:
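Transfect HepG2 with MRTUs; dose 24 h; isolate RNA; reverse-transcribe with DNase I treatment; PCR-amplify, FAM-label and cut with HpaI for 2 h at 37 C; resolve by CE. Bidirectional fitting against DMSO.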

Experiment [3] is described as follows: ATG_EGR_CIS: Attagene CIS-FACTORIAL HepG2 Assay for human Early Growth Response 1 (EGR1) (AID 2282938). Particulars: HepG2 Attagene CIS-FACTORIAL EGR reporter mRNA; actives raise or lower the signal. The method, boiled down:
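After a 24 h treatment of transiently transfected HepG2 cells, total RNA was reverse-transcribed and reporter sequences PCR-amplified, labelled and run on capillary electrophoresis. Reporters sit under cis-regulatory promoters sensing endogenous factors.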

Experiment [4] can be described thus: ATG_M_19_CIS: Attagene CIS-FACTORIAL HepG2 Assay for M19 Transcription Factor (Internal Marker) (AID 2282939). Particulars: HepG2 Attagene CIS-FACTORIAL M19 internal marker reporter; actives raise or lower the signal. In outline: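 Background-control endpoint from a multiplexed HepG2 reporter panel. Cells carrying cis-regulated reporter constructs are treated 24 h, then reporter transcripts are amplified, fluorescently labelled and sized by capillary electrophoresis. DMSO defines baseline.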

Experiment [5] in a line: ATG_Ets_CIS: Attagene CIS-FACTORIAL HepG2 Assay for human Erythroblast Transformation Specific (ETS) (AID 2282941). The note with it: HepG2 ETS cis-reporter transcription, actives raise or lower the signal. In outline:
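Multiplexed reporter transcript profiling: HepG2, 24 h treatment, total RNA to cDNA, PCR, 6-FAM labelling, HpaI cut, capillary electrophoresis. Gain- or loss-of-signal fitted against DMSO.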

Experiment [6] addresses Hepatocyte nuclear factor 3-beta (Homo sapiens) (UniProt Q9Y261). Kind of experiment: ATG_FoxA2_CIS: Attagene CIS-FACTORIAL HepG2 Assay for human Forkhead box A2 (FOXA2) (AID 2282942). The note with it: HepG2 cis-reporter transcription factor activity, 24 h; actives raise or lower the signal. In outline:
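24 h dosing of HepG2 bearing cis-reporter constructs; mRNA readout by RT-PCR/CE fluorescence; bidirectional fit, DMSO baseline.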

A short description of experiment [7]: ATG_GATA_CIS: Attagene CIS-FACTORIAL HepG2 Assay for human GATA Binding Protein (AID 2282944). Particulars: HepG2 GATA cis-element reporter, Attagene multiplex mRNA; actives raise or lower the signal. The method, boiled down: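 Endogenous transcription factor activity was captured through cis-promoter-driven reporters in transfected HepG2 cells. After 24 h exposure, reporter transcripts were quantified by RT-PCR with fluorescent capillary electrophoresis, and responses fitted both directions against DMSO.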

The nature of experiment [8]: ATG_GLI_CIS: Attagene CIS-FACTORIAL HepG2 Assay for human Zinc Finger Protein GLI1 (AID 2282945). Particulars: HepG2, Attagene cis-factorial reporter mRNA, GLI element; actives raise or lower the signal. In outline: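 HepG2 cells transiently transfected with cis-promoter multiplexed reporter units report endogenous transcription factor activity. After 24 h chemical exposure, reporter mRNA was quantified by RT-PCR, 6-FAM labelling, HpaI digestion and capillary electrophoresis, with bidirectional fitting against DMSO.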

The nature of experiment [9]: ATG_FoxO_CIS: Attagene CIS-FACTORIAL HepG2 Assay for human Forkhead box O (FoxO) (AID 2282943). The note with it: HepG2 Attagene cis-reporter, FoxO element, mRNA; actives raise or lower the signal. In outline:
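Values reflect reporter mRNA induction or loss in HepG2 cells 24 h post-dosing, fitted bidirectionally with DMSO as negative control and baseline. Detection used RT-PCR and fluorescence capillary electrophoresis.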

Hepatocyte nuclear factor 3-beta (Homo sapiens), sequence (Q9Y261 whole entry, looked up): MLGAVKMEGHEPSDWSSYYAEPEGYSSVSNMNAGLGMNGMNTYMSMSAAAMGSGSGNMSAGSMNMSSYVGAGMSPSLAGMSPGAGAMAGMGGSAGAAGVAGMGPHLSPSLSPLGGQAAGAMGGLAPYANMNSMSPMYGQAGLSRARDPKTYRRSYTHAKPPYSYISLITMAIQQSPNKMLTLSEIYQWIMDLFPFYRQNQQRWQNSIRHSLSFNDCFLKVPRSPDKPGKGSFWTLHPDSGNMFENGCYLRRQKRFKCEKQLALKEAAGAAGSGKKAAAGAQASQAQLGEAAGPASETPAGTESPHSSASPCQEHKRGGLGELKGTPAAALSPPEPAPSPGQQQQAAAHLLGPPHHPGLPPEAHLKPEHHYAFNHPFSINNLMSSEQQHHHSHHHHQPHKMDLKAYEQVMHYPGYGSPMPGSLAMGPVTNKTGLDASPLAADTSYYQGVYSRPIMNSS

What is called AC50 is the concentration giving half of the maximal activity seen. For `O=C(O)c1snc(Cl)c1Cl`, the outcome in experiment [1], in [2], in experiment [4], in experiment [5], in experiment [6] and in experiment [7] was inactive. For the same compound, in experiment [8], the call was inactive. Besides, the half-maximal activity concentration (AC50) in experiment [3] was 164 µM (active).
In the case of `C=C(C)C(=O)OCCOC(=O)CC(C)=O`, the result in experiment [1], in experiment [2], in [3], in experiment [4], in [5] and in experiment [6] was inactive. Also, the compound was classed as inactive in experiment [7] and in experiment [8].
Regarding `O=[N+]([O-])c1cc(C(F)(F)F)ccc1Cl`, the outcome in [1], in experiment [2], in [3], in experiment [4], in [5] and in [9] was inactive. Besides, the outcome in experiment [8] was inactive.
Take `CCCCCCC#CC(=O)OC`: the outcome in experiment [1], in [2], in experiment [3], in experiment [4], in [5] and in experiment [6] was inactive. The call in experiment [7] and in [8] was inactive.
Take `S=C(S)NCCNC(=S)S`: the result in experiment [1], in experiment [2], in experiment [3], in experiment [4], in [5] and in experiment [6] was inactive. Besides, the result in experiment [7] and in experiment [8] was inactive.
`CC(=O)Nc1ccc(C)cc1C`: the outcome in [1], in [2], in experiment [3], in experiment [4], in [5] and in experiment [9] was inactive. In addition, the compound was called inactive in experiment [7] and in experiment [8].
In the case of `CCC(C)CCCC(C)(C)O` (stereo unspecified), the outcome in experiment [1], in experiment [2], in experiment [3], in experiment [4], in experiment [5] and in experiment [9] was inactive. The compound was classed as inactive in [7] and in experiment [8].
For `CC(CC(C)(C)C)CC(C)(C)CC(C)(C)C` (stereo unspecified), the outcome in experiment [1], in [2], in experiment [3], in experiment [4], in [5] and in [6] was inactive. Besides, the compound was called inactive in experiment [7] and in experiment [8].
Consider `Cc1ccc(C(C)C)cc1O`, for which the outcome in experiment [1], in [2], in experiment [3], in experiment [4], in experiment [5] and in [6] was inactive. Further, the compound was called inactive in experiment [7] and in experiment [8].
